Screening results (PubChem BioAssay)
Rows were chosen to be rich in hits. Some 4.1% of all compounds tested hit in one or more screens of this group.
MEKK2mut PB1 HTS – signal of MEK5 binding to mutant human MEKK2 PB1 domain; bead flow cytometry, Alexa488-MEK5 binding to MEKK2 mutant; percent response, % at 10 µM; 290,000 compounds, 0.35% hits; in the data active = percent response above about 24%, passing the limit was not always enough
MEKK2 WT-MEK5 – raises or lowers MEK5 binding to wildtype human MEKK2 PB1 domain; Q9Y2U5; bead flow cytometry, Alexa488-MEK5 binding to MEKK2 WT; actives lie on both sides; binding response (% of control), % at 10 µM; 290,000 compounds, 1.1% hits; in the data active = binding response below about 67% or above about 130%
CHT PAM – allosterically activates the human high affinity choline transporter | B-score at 10 µM | 310,000 compounds, 0.49% hits | AID 488977 | CHT-expressing cells, membrane potential dye, choline EC20; stronger effect = higher value; LV-AA mutant CHT in HEK293 cells | Q9GZV3;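 active = initial fluorescence not abnormally high and integrated response B-score, plate-corrected, over 3 SD above library mean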
Target sequence (Q9GZV3 whole entry, looked up): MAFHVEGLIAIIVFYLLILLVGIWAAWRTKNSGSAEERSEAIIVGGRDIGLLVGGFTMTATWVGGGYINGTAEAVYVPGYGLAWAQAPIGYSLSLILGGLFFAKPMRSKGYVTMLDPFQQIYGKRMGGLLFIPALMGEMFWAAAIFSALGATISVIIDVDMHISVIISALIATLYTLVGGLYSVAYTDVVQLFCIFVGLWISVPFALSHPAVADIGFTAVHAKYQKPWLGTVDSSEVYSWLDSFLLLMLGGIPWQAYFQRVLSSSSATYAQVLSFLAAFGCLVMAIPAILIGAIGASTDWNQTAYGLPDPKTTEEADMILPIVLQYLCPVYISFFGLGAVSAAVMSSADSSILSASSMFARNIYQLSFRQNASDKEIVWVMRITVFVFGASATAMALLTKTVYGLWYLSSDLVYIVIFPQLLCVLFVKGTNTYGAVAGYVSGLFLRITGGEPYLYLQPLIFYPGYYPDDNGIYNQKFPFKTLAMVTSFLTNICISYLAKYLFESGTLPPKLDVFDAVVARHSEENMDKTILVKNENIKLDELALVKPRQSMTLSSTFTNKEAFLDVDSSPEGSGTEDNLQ
MEKK3 PB1 HTS – MEKK3-MEK5 PB1 interaction, increase or decrease; Q99759; bead-based flow cytometry, Alexa488-MEK5 binding to MEKK3; actives lie on both sides; 0 = blocked by unlabeled MEK5, 100 = vehicle; binding response (% of control), % at 10 µM; 290,000 compounds, 1.4% hits; AID 1529;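 active = binding response more than 3 SD above or below the average of its plate-row segment, actives on both sides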;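 note: Alexa488 bead fluorescence after subtracting the streptavidin-only scavenger bead signal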
CHT block – inhibits the human high affinity choline transporter. Q9GZV3. CHT-expressing cells, membrane potential dye, choline response; stronger effect = lower value. B-score at 10 µM. 310,000 compounds, 0.86% hits. AID 488975;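 active = B-score over 3 SD under the library average, and starting fluorescence ratio not unusually high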;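 note: choline stimulus applied at its EC90 after an EC20 pre-addition; B-score computed on integrated fluorescence ratio after choline addition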
Mot1-301 SUMO – SUMOylation pathway inhibition by Mot1-301 growth rescue | S. cerevisiae Mot1-301 growth rescue, ATP luminescence, 38.5C; percent above DMSO median, 100 means doubled | growth rescue, % at 18.8 µM | 320,000 compounds, 1% hits;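 active = every valid replicate shows activation above 250% relative to neutral control wells; inactive = the rest, any valid replicate at or below 250%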;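 note: OY570 slx delta 5 strain wells were the positive control but not used for scaling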
MEKK2wt confirm – raises or lowers MEK5 binding to wildtype human MEKK2, retest. shares compounds with MEKK3 PB1 HTS. bead flow cytometry, Alexa488-MEK5 binding to MEKK2 WT; actives lie on both sides. binding response (% of control), % at 10 µM. 5,900 compounds, 2.4% hits; in the data active = binding response below about 16% or above about 210%; inactive = in between
MEKK2mut-MEK5 – signal of MEK5 binding to mutant human MEKK2, retest | shares compounds with MEKK3 PB1 HTS | bead flow cytometry, Alexa488-MEK5 binding to MEKK2 mutant | percent response, % at 10 µM | 5,900 compounds, 2% hits; in the data active = percent response mostly above about 71%, no sharp cut-off; inactive = mostly below about 38%;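 note: higher means compound restores mutant binding toward wildtype level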
MEKK3 confirm – confirmation of inhibitors of MEK5 binding to human MEKK3 | bead flow cytometry, Alexa488-MEK5 binding to MEKK3; stronger effect = lower value | shares compounds with MEKK3 PB1 HTS | AID 1894 | binding response (% of control), % at 10 µM | 5,900 compounds, 1.8% hits;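 active = binding response below 72% of control, or above a set upper limit, though filed actives all read lower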;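 note: 100% = DMSO only wells and 0% = binding blocked by excess unlabeled MEK5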
Numbers without * were called inactive; i = inactive; . = no result shown; [ ] = another dose, or the depositor's remark.

SMILES	MEKK2mut PB1 HTS	MEKK2 WT-MEK5	CHT PAM	MEKK3 PB1 HTS	CHT block	Mot1-301 SUMO	MEKK2wt confirm	MEKK2mut-MEK5	MEKK3 confirm
Cn1nc(-c2ccc(Cl)cc2)cc1NC(=O)CC(C)(C)CC(=O)O	26	124	i	129*	i	-6	96	-3	93
COc1cccc(CNC(=O)CCC2CCCN(C(=O)c3cccnc3SC)C2)c1 (stereo not drawn)	3	106	i	105	i	-7	.	.	.
CN(C)c1nc(Nc2ccccc2)nc(N(C)C)n1	2	103	i	105	i	4	.	.	.
CCOc1ccc(NS(=O)(=O)c2ccc(C(=O)NCC(c3ccc(OC)cc3)N3CCCC3)cc2)cc1 (stereo not drawn)	.	.	i	.	i	-1	.	.	.
COc1ccc(CCNS(=O)(=O)CC23CCC(CC2=O)C3(C)C)cc1OC (stereo not drawn)	29*	118	i	114	i	-8	101	0	103
Cc1ccc2nc(N(CCCN(C)C)C(=O)c3cc(-c4cccs4)nc4ccccc34)sc2c1	73*	228*	i	116	i	-11	205	63	109
Cc1cccc(/C=N/c2sc3c(c2C(=O)OC(C)(C)C)CCN(C)C3)c1O	42	141*	i	112	i	-4	146	25	108
COC(=O)C1=CN(Cc2ccccc2)C=C(C(=O)OC)C1c1cc(F)ccc1F	4	102	i	106	i	-9	.	.	.
O=C(NCc1ccc(N2CCCC2=O)cc1)Nc1ccccc1	3	103	i	103	i	3	.	.	.
Cc1ccc(N(CC(=O)NCc2ccco2)C(=O)CCC(=O)Nc2nccs2)cc1	2	117	i	112	i	-31	.	.	.
CCN(C(=O)c1ccco1)c1nnc(-c2ccc(OC)cc2)s1	4	78	i	66*[inhibitor]	i	17	104	-2	103
Cc1ccc(N=C(N)N=C(N)N)cc1	3	96	i	101	i	-21	.	.	.
O=C(Cc1ccc(Cl)cc1)N/N=C/c1ccncc1	3	107	i	104	i	3	.	.	.
C#CCOCCOCCOCCNc1nc(N2CCN(C(=O)Cn3cc(CC(C)O)nn3)CC2)nc(N2CCN(C(=O)[C@H]([C@@H](C)CC)n3cc(CCCN=C(N)N)nn3)CC2)n1 (stereo partly drawn)	3	93	i	98	i	-16	.	.	.
O=C(Cc1ccc([N+](=O)[O-])cc1)N/N=C/c1cccnc1	.	.	i	.	i	1	.	.	.
COc1ccccc1CCNC(=O)CSc1ccc(-c2cccs2)nn1	8	99	i	61*[inhibitor]	i	-12	100	-1	105
CC(=O)Nc1ccc(OC(=O)c2c(-c3ccccc3Cl)noc2C)cc1	1	106	i	144*	i	-19	102	0	99
C#CCOCCOCCOCCNc1nc(N2CCN(C(=O)[C@H]([C@@H](C)CC)n3cc(CCCN=C(N)N)nn3)CC2)nc(N2CCN(C(=O)[C@H](C)n3cc(CCCN=C(N)N)nn3)CC2)n1	4	124	i	104	i	-3	.	.	.
COc1ccc(CCC(=O)Nc2cccc(Cl)c2)cc1	0	107	i	130*	i	-10	122	10	105
CN(C)CCCN(C(=O)COc1ccccc1)c1nc2ccc(F)cc2s1	9	123	i	104	i	15	.	.	.
COc1ccc(/C=C/C(=O)NCCn2c(C)cc3ccccc32)cc1OC	5	83	i	67*[inhibitor]	i	-8	110	11	103
CC(=O)c1c(CSc2ccccc2)oc2ccc(O)c(CN(C)C)c12	12	111	i	103	i	-1	.	.	.
CCOC(=O)c1cnc2c(OC)cccc2c1N1CCN(c2ccccn2)CC1	0	101	i	100	i	-7	.	.	.
COc1ccc(C(=O)Cn2nc(CNc3ccc(Br)cc3)[n+]3c2CCCCC3)cc1	5	150*	i	103	i	1	148	20	107
COc1ccc(/C=C2\SC(N3CCc4ccccc4C3)=NC2=O)cc1	1	103	i	131*	i	3	95	-10	99
SMILES	MEKK2mut PB1 HTS	MEKK2 WT-MEK5	CHT PAM	MEKK3 PB1 HTS	CHT block	Mot1-301 SUMO	MEKK2wt confirm	MEKK2mut-MEK5	MEKK3 confirm
O=C(Nc1nccs1)c1ccc(-c2ccc(Cl)cc2)o1	-26	3.0*[inhibitor]	i	3.0*[inhibitor]	i	35	105	0	99
Cc1c(C(=O)C(=O)N2c3ccc(F)cc3CCC2C)c2ccccc2n1C (stereo not drawn)	1	108	i	141*	i	-18	97	-4	104
COc1cc(OC)c2ccc(=O)oc2c1C(CC(=O)N1CCOCC1)c1ccc2c(c1)OCO2 (stereo not drawn)	-8	95	i	90	i	21	.	.	.
Nc1cccc(-c2nc3cc(S(=O)(=O)c4ccc5oc(-c6cccc(N)c6)nc5c4)ccc3o2)c1	-27	71	i	69*[inhibitor]	i	23	86	-18	92
COC(=O)CCC(=O)OC1(C)C(=O)C2=CN(CCCOC(C)C)C(c3ccc(OC)cc3)=CC2=C(Br)C1=O (stereo not drawn)	1	-8.0*[inhibitor]	i	90	i	-47	95	-4	93
O=C(NCCCN1CCN(c2cccc(Cl)c2)CC1)c1cccc(N2CCCC2=O)c1	27*	125	i	109	i	-8	113	20	107
COc1cc(C(=S)N2CCOCC2)ccc1OC(=O)c1cc(OC)c(OC)c(OC)c1	0	100	i	102	i	35	.	.	.
CC(OC(=O)c1ccc([N+](=O)[O-])s1)C(=O)NC1CCCCC1C (stereo not drawn)	.	.	.	.	.	-18	.	.	.
Cc1no[n+]([O-])c1COc1ccc(/C=C(\C#N)C(N)=O)cc1	1	104	i	134*	i	-17	105	3	100
Cc1c(C(=O)Nc2ccc3c(c2)OCCO3)sc2nc(-c3ccccc3)cn12	1	97	i	91	i	48	.	.	.
CCOC(=O)CC1(NC(=O)C2CCC(=O)N(CCc3ccccc3)C2)CCCCC1 (stereo not drawn)	0	101	i	103	i	19	.	.	.
Cc1ccccc1C1CC(c2cccs2)Nc2nnnn21 (stereo not drawn)	1	104	i	104	i	-1	.	.	.
